Compounds with a hit are over-represented: about 0.87% of the library has one in this group of screens.
IDE cell inh – human IDE inhibitors in live cells, primary screen, fluorescence polarization, HEK cells, FAbetaB substrate. FAbetaB cleavage. inhibition, % at 5.59 µM. hit rate 0.41% among 320,000;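 active means percent inhibition above the average of all tested compounds plus 3 SD, set per screening campaign, cut at about 16% in these data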;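 further: IDE supplied by intact live HEK cells; FP after avidin binding of uncleaved biotin substrate so inhibition keeps polarization high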
TLR4 MyD88 comp – inhibitors of TLR4-MyD88 association in cells, primary screen, cell-based, HeLa CL3-4, BLA complementation, FRET ratio. AID 861, 2007. inhibition, % at 8.4 µM. hit rate 0.18% among 200,000. Toll-like receptor 4 (Homo sapiens) + Myeloid differentiation primary response protein …. HeLa CL3-4 TLR4/MyD88 BLA complementation; in the data active means inhibition above about 25%
NOD2 RIPK2 PPI – NOD2-RIPK2 binding disruptors in cells, primary screen, fluorescence, CHO cells, BLA complementation. CCF4 ratio. hit rate 0.38% among 360,000. Receptor-interacting serine/threonine-protein kinase 2 (Homo sapiens), O43353. inhibition, % at 4.98 µM; in the data active means inhibition above about 21%
TLR9-MyD88 inh – inhibitors of TLR9-MyD88 association in cells, primary screen, cell-based, CHO, BLA complementation, fluorescence; hit rate 0.21% among 340,000; inhibition, % at 4.98 µM; Toll-like receptor 9 (Homo sapiens) + Myeloid differentiation primary response protein …; AID 504734, 2011; CCF4 FRET ratio;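 active means inhibition above the mean over all tested compounds plus 3 SD, cut at about 21% in these data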
IDE cell activ – human IDE activators in live cells, primary screen, fluorescence polarization, HEK cells, FAbeta-B substrate. Insulin-degrading enzyme (Homo sapiens), P14735. FAbeta-B cleavage; 0% vehicle, 100% cell-free pure enzyme wells. activation, % at 5.96 µM. hit rate 0.073% among 340,000;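 active means activation above the mean of all tested compounds plus 3 SD, set per screening campaign, cut at about 17% in these data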
Of the large screens only hits and unclear results are named; the others gave an inactive call.

COc1ccc(-n2nnnc2CNC(=O)C2CC(=O)N(c3ccc(Cl)cc3)C2)cc1 (configuration not stated)	none (no result: TLR4 MyD88 comp)
COc1ccc(C(=O)N2CCN(C(=O)C3COc4ccccc4O3)CC2)cc1 (configuration not stated)	none (no result: TLR4 MyD88 comp)
CCN1/C(=C/C(C)=O)Sc2ccc(OC)cc21	none
Cc1cccc(NC(c2ccc(C)s2)c2ccc3ccc(C)nc3c2O)n1 (configuration not stated)	IDE cell inh 22
C#CCOCCOCCOCCNc1nc(N2CCN(C(=O)CCCCCCCCCCNC(=O)Cn3cc(CCCCCN)nn3)CC2)nc(N2CCN(C(=O)CCCCCCCCCCNC(=O)Cn3cc(C[C@@H](C)O)nn3)CC2)n1	IDE cell activ 22 (no result: TLR4 MyD88 comp)
CC(NC(=O)CN1C(=O)NC2(CCc3ccccc32)C1=O)c1ccc2c(c1)OCCO2 (configuration not stated)	none (no result: TLR4 MyD88 comp)
CCCCn1nc2cc(C(=O)NCCCCc3ccccc3)ccc2c1OCC	IDE cell activ 21
NC1=NC[C@H](CC2CCCCC2)N1CCc1cc(C(F)(F)F)cc(C(F)(F)F)c1	IDE cell activ 26 (no result: TLR4 MyD88 comp)
C[C@H](NC(=O)c1ncn2c1c(=O)[nH]c1ccc(Br)cc12)c1ccccc1	none (no result: IDE cell inh, TLR4 MyD88 comp, IDE cell activ)
Cc1nc([N+](=O)[O-])c(Br)n1CC(=O)c1ccc2ccccc2c1	NOD2 RIPK2 PPI 22
COc1cc(N2CCCC2)c(OC)cc1/C=C(/C#N)c1cccc(F)c1	IDE cell inh 17
O=C1CSC(=S)N1/N=C/c1cc(Br)c(O)c(Br)c1	IDE cell inh 133 (no result: TLR4 MyD88 comp)
Cc1cccc(N2CCN(C(=S)Nc3ccc4nc(N5CCN(C)CC5)cc(C)c4c3)CC2C)c1 (configuration not stated)	IDE cell activ 30
Cc1cc2n(n1)C(c1ccccc1)CC(c1ccc(Br)cc1)=N2 (configuration not stated)	NOD2 RIPK2 PPI 22, TLR9-MyD88 inh 24
Cc1ccc(Cn2nc(C)c(C(=O)N3CCN(S(=O)(=O)/C=C/c4ccccc4)CC3)c2C)cc1	IDE cell activ 33 (no result: TLR4 MyD88 comp)
Cc1cccc(NC(=O)CCNC(=O)c2ccco2)c1	none
CCc1ccc(C2CC3C(CN2S(=O)(=O)c2ccc(C)cc2)[C@@H](O)C[C@@H](c2ccc(CC)cc2)N3S(=O)(=O)c2ccc(C)cc2)cc1 (some centres not stated)	none (no result: IDE cell inh, TLR4 MyD88 comp, TLR9-MyD88 inh, IDE cell activ)
O=C(CNC(=O)c1ccc(S(=O)(=O)N2CCCC2)cc1)N/N=C/c1c(Cl)cccc1Cl	IDE cell inh 18
C#CCOCCOCCOCCNc1nc(N2CCN(C(=O)CCCCCCCCCCNC(=O)[C@H]([C@@H](C)CC)n3cc(CCCCN=C(N)N)nn3)CC2)nc(N2CCN(C(=O)CCCCCCCCCCNC(=O)[C@@H]([C@H](C)O)n3cc(C)nn3)CC2)n1	NOD2 RIPK2 PPI 41, IDE cell activ 51 (no result: TLR4 MyD88 comp)
Nc1ccc(-c2cnc(N)c(C(=O)c3cccnc3)n2)cn1	none (no result: IDE cell inh, TLR4 MyD88 comp)
COc1cc(CNC2CCCC2)cc(OC)c1OC	IDE cell activ 18
Nc1ccn([C@@H]2O[C@H](CNC(=O)[C@@H](Cc3cccnc3)NC=O)[C@@H](O)[C@H]2O)c(=O)n1	none (no result: IDE cell inh, TLR4 MyD88 comp, IDE cell activ)
COc1ccc2oc(=O)c(C(=O)Nc3ccccc3O)cc2c1	none (no result: TLR4 MyD88 comp)
COc1ccc2o/c(=N\O)c(C(=O)Nc3ccccc3OC)cc2c1	IDE cell inh 28
COc1ccc(/C=C(\C#N)c2nc3ccccc3[nH]2)cc1O	none (no result: IDE cell inh, TLR4 MyD88 comp)
COc1ccc(/C=C2\SC(N)=NC2=O)cc1Br	none (no result: TLR4 MyD88 comp)
COC(=O)[C@@]12C[C@@H](CC(=O)NCc3cccc4ccccc34)C(=O)N(CCc3ccc(OC)c(OC)c3)C1=CCC(C)(C)C2	none (no result: IDE cell inh, TLR4 MyD88 comp, TLR9-MyD88 inh, IDE cell activ)
FC(F)(F)c1cc(CCN2CCNC[C@@H]2CC2CCCCC2)cc(C(F)(F)F)c1	IDE cell activ 23 (no result: TLR4 MyD88 comp)
CCCCCCCNC(=O)C1(CC2CC(c3cccc(Br)c3)=NO2)CCNCC1 (configuration not stated)	IDE cell activ 19 (no result: TLR4 MyD88 comp)
COc1ccc(C(CNC(=O)CCNS(=O)(=O)c2ccc(C)cc2)N2CCOCC2)cc1 (configuration not stated)	none (no result: TLR4 MyD88 comp)
C/C=C(/C)C(=O)OC1CC(C)(C)C[C@H]2C3=CC[C@@H]4[C@@]5(C)CCC(O[C@@H]6O[C@@H](C(=O)O)[C@@H](O)C(O[C@@H]7OC[C@H](O)[C@@H](O)[C@@H]7O[C@@H]7OC(CO)C(O)[C@@H](O)[C@@H]7O)C6O[C@@H]6OC(CO)C(O)C(O)C6O)[C@@](C)(CO)[C@@H]5CC[C@]4(C)[C@]3(C)CC(O)[C@@]12CO (some centres not stated)	none (no result: TLR4 MyD88 comp)
O=C(NC[C@@H]1CCCO1)c1cccc2c1C(=O)c1ccc(N3CCOCC3)cc1S2(=O)=O	none (no result: TLR4 MyD88 comp)
COc1ccc(C(C[N+](=O)[O-])C2(c3ccc(OC)c(OC)c3)C(=O)c3ccccc3C2=O)cc1 (configuration not stated)	IDE cell inh 16, NOD2 RIPK2 PPI 82
COCCNC(=S)N(C)C1(c2ccccc2Cl)CCCCC1=O (configuration not stated)	IDE cell activ 17
COC(=O)[C@]1(Cc2ccccc2)N[C@H](CN(C)C(C)=O)[C@@H]2C(=O)N(Cc3ccccc3)C(=O)[C@@H]21	none (no result: TLR4 MyD88 comp)

High-throughput results as filed in PubChem.
